Test results as given in PubChem BioAssay AID1159580 (chemical genetic matrix, 2015).
The campaign covered roughly 5,500 compounds. About 2,000 (36%) were called active. Not shown: some 18% with an inconclusive outcome. This is one part of the list. Unmarked numbers belong to inactive results. No stated cut-off is given here; in the data, active means normalized growth mostly below about 0.91 (no sharp cut-off); inconclusive means no clear call, values can overlap the other calls; inactive means mostly above about 0.92.

Test: chemical genetic growth profiling, strain panel (AID 1159580);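 further: tested at 20 µM; growth read once vehicle control cultures reached saturation at 30 °C; 1 = growth at the plate median or of vehicle wells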
Conditions: S. cerevisiae deletion strains, growth OD

CC(=O)O[C@H]1CCC2(C)C3=C(CCC2C1(C)C)[C@@]1(C)CC[C@@H](C(C)CCC=C(C)C)[C@]1(C)CC3 (some centres not stated)
normalized growth (locus YAL021C, strain ccr4, stronger effect = lower value): 1.02
normalized growth (locus YAL026C, strain drs2, stronger effect = lower value): 1.03
normalized growth (locus YAL030W, strain snc1, stronger effect = lower value): 1.03
normalized growth (locus YBL061C, strain skt5, stronger effect = lower value): 1.04
normalized growth (locus YBR009C, strain hhf1, stronger effect = lower value): 1.03
normalized growth (locus YBR021W, strain FUR4, stronger effect = lower value): 0.912
normalized growth (locus YBR023C, strain chs3, stronger effect = lower value): 1.03
normalized growth (locus YBR171W, strain sec66, stronger effect = lower value): 1.05
normalized growth (locus YBR229C, strain ROT2, stronger effect = lower value): 1.04
normalized growth (locus YBR231C, strain swc5, stronger effect = lower value): 1.04
normalized growth (locus YBR279W, strain paf1, stronger effect = lower value): 1.02
normalized growth (locus YCL011C, strain gbp2, stronger effect = lower value): 1.04
normalized growth (locus YCL016C, strain dcc1, stronger effect = lower value): 1.03
normalized growth (locus YCL029C, strain bik1, stronger effect = lower value): 1.01
normalized growth (locus YCL061C, strain MRC1, stronger effect = lower value): 1.04
normalized growth (locus YCL069W, strain vba3, stronger effect = lower value): 1.03
normalized growth (locus YCR088W, strain abp1, stronger effect = lower value): 1.03
normalized growth (locus YDL005C, strain med2, stronger effect = lower value): 1.03
normalized growth (locus YDL035C, strain GPR1, stronger effect = lower value): 0.911
normalized growth (locus YDL040C, strain nat1, stronger effect = lower value): 1.03
normalized growth (locus YDL074C, strain BRE1, stronger effect = lower value): 0.973
normalized growth (locus YDL101C, strain DUN1, stronger effect = lower value): 1.02
normalized growth (locus YDL185W, strain tfp1, stronger effect = lower value): 1.05
normalized growth (locus YDL192W, strain arf1, stronger effect = lower value): 1.03
normalized growth (locus YDR001C, strain nth1, stronger effect = lower value): 1.03
normalized growth (locus YDR069C, strain doa4, stronger effect = lower value): 1.03
normalized growth (locus YDR101C, strain arx1, stronger effect = lower value): 1.02
normalized growth (locus YDR137W, strain rgp1, stronger effect = lower value): 1.02
normalized growth (locus YDR150W, strain NUM1, stronger effect = lower value): 1.05
normalized growth (locus YDR159W, strain sac3, stronger effect = lower value): 1.07
normalized growth (locus YDR162C, strain NBP2, stronger effect = lower value): 1.01
normalized growth (locus YDR195W, strain ref2): 1.03
normalized growth (locus YDR297W, strain sur2, stronger effect = lower value): 1.03
normalized growth (locus YDR318W, strain mcm21, stronger effect = lower value): 1.02
normalized growth (locus YDR334W, strain swr1, stronger effect = lower value): 1.04
normalized growth (locus YDR335W, strain msn5, stronger effect = lower value): 1.02
normalized growth (locus YDR388W, stronger effect = lower value): 1.06
normalized growth (locus YDR392W, strain spt3, stronger effect = lower value): 1.04
normalized growth (locus YDR502C, strain sam2, stronger effect = lower value): 1.01
normalized growth (locus YEL003W, strain gim4, stronger effect = lower value): 1.02
normalized growth (locus YEL037C, strain rad23, stronger effect = lower value): 1.02
normalized growth (locus YEL061C, strain CIN8 (second series), stronger effect = lower value): 1.03
normalized growth (locus YEL061C, strain CIN8, stronger effect = lower value): 1.04
normalized growth (locus YER015W, strain faa2, stronger effect = lower value): 1.03
normalized growth (locus YER016W, strain bim1, stronger effect = lower value): 1.04
normalized growth (locus YER110C, stronger effect = lower value): 1.06
normalized growth (locus YER111C, strain swi4, stronger effect = lower value): 1.04
normalized growth (locus YER155C, strain BEM2 (second series), stronger effect = lower value): 1.04
normalized growth (locus YER155C, strain BEM2, stronger effect = lower value): 1.03
normalized growth (locus YER167W, strain BCK2, stronger effect = lower value): 1.03
normalized growth (locus YFR010W, strain ubp6, stronger effect = lower value): 1.03
normalized growth (locus YGL078C, strain dbp3, stronger effect = lower value): 0.932
normalized growth (locus YGL086W, strain mad1, stronger effect = lower value): 1.02
normalized growth (locus YGL167C, strain pmr1, stronger effect = lower value): 1.04
normalized growth (locus YGL173C, strain kem1, stronger effect = lower value): 1.02
normalized growth (locus YGL227W, strain vid30, stronger effect = lower value): 1.03
normalized growth (locus YGL240W, strain doc1, stronger effect = lower value): 1.03
normalized growth (locus YGL248W, strain PDE1, stronger effect = lower value): 1
normalized growth (locus YGL253W, strain hxk2, stronger effect = lower value): 1.02
normalized growth (locus YGR078C, strain PAC10, stronger effect = lower value): 1
normalized growth (locus YGR135W, strain pre9, stronger effect = lower value): 1
normalized growth (locus YGR229C, strain SMI1, stronger effect = lower value): 0.963
normalized growth (locus YGR252W, strain gcn5, stronger effect = lower value): 0.884
normalized growth (locus YHR013C, strain ard1, stronger effect = lower value): 1.08
normalized growth (locus YHR027C, strain rpn1, stronger effect = lower value): 1.02
normalized growth (locus YHR079C, strain IRE1 (second series), stronger effect = lower value): 1.06
normalized growth (locus YHR094C, strain hxt1, stronger effect = lower value): 1.06
normalized growth (locus YHR129C, strain ARP1, stronger effect = lower value): 1.04
normalized growth (locus YHR142W, strain chs7, stronger effect = lower value): 1.04
normalized growth (locus YHR200W, strain rpn10, stronger effect = lower value): 1.03
normalized growth (locus YIL066C, strain RNR3, stronger effect = lower value): 1.02
normalized growth (locus YIL073C, strain SPO22, stronger effect = lower value): 1.06
normalized growth (locus YIL125W, strain kgd1, stronger effect = lower value): 1.01
normalized growth (locus YIR030C, strain dcg1, stronger effect = lower value): 1.08 [resistant] (active)
normalized growth (locus YJL092W, strain hpr5, stronger effect = lower value): 1.03
normalized growth (locus YJL095W, strain BCK1 (second series), stronger effect = lower value): 1.03
normalized growth (locus YJL095W, strain BCK1, stronger effect = lower value): 1.03
normalized growth (locus YJL115W, strain asf1, stronger effect = lower value): 1.04
normalized growth (locus YJL129C, strain trk1, stronger effect = lower value): 1.07
normalized growth (locus YJL134W, strain LCB3, stronger effect = lower value): 1.04
normalized growth (locus YJL154C, strain vps35, stronger effect = lower value): 1.03
normalized growth (locus YJL164C, strain tpk1, stronger effect = lower value): 1.02
normalized growth (locus YJL166W, strain qcr8, stronger effect = lower value): 1.03
normalized growth (locus YJL168C, strain set2, stronger effect = lower value): 1.06
normalized growth (locus YJL187C, strain SWE1 (second series), stronger effect = lower value): 0.989
normalized growth (locus YJL187C, strain SWE1, stronger effect = lower value): 1.01
normalized growth (locus YJR043C, strain POL32, stronger effect = lower value): 0.941
normalized growth (locus YJR075W, strain HOC1, stronger effect = lower value): 1.04
normalized growth (locus YKL009W, strain mrt4, stronger effect = lower value): 0.846 (active)
normalized growth (locus YKL068W, stronger effect = lower value): 1.04
normalized growth (locus YKL085W, strain MDH1 (second series), stronger effect = lower value): 1.03
normalized growth (locus YKL085W, strain MDH1, stronger effect = lower value): 1.03
normalized growth (locus YKL160W, strain elf1, stronger effect = lower value): 1.02
normalized growth (locus YKR001C, strain vps1, stronger effect = lower value): 0.997
normalized growth (locus YKR026C, strain gcn3, stronger effect = lower value): 1.04
normalized growth (locus YKR091W, strain srl3, stronger effect = lower value): 1.03
normalized growth (locus YLL001W, strain dnm1, stronger effect = lower value): 1.03
normalized growth (locus YLL026W, stronger effect = lower value): 1.02
normalized growth (locus YLL041C, strain sdh2, stronger effect = lower value): 1.05
normalized growth (locus YLR027C, strain aat2, stronger effect = lower value): 1.04
normalized growth (locus YLR039C, strain RIC1, stronger effect = lower value): 1.08
normalized growth (locus YLR058C, strain SHM2, stronger effect = lower value): 1.01
normalized growth (locus YLR102C, strain apc9, stronger effect = lower value): 1.05
normalized growth (locus YLR221C, strain rsa3, stronger effect = lower value): 1.03
normalized growth (locus YLR258W, strain gsy2, stronger effect = lower value): 1.04
normalized growth (locus YLR262C, strain YPT6 (second series), stronger effect = lower value): 1.02
normalized growth (locus YLR262C, strain YPT6, stronger effect = lower value): 0.994
normalized growth (locus YLR268W, strain sec22, stronger effect = lower value): 1.02
normalized growth (locus YLR320W, strain mms22, stronger effect = lower value): 1.05
normalized growth (locus YLR330W, strain CHS5, stronger effect = lower value): 1.03
normalized growth (locus YLR342W, strain FKS1 (second series), stronger effect = lower value): 0.953
normalized growth (locus YLR342W, strain FKS1, stronger effect = lower value): 1.04
normalized growth (locus YLR357W, strain rsc2, stronger effect = lower value): 1.04
normalized growth (locus YLR370C, strain arc18, stronger effect = lower value): 1.02
normalized growth (locus YLR371W, strain rom2, stronger effect = lower value): 1.1 [resistant] (active)
normalized growth (locus YLR384C, strain iki3, stronger effect = lower value): 1.05
normalized growth (locus YLR418C, strain cdc73, stronger effect = lower value): 1.09
normalized growth (locus YML016C, strain PPZ1, stronger effect = lower value): 1.05
normalized growth (locus YML032C, strain rad52, stronger effect = lower value): 0.994
normalized growth (locus YML120C, strain ndi1, stronger effect = lower value): 1.03
normalized growth (locus YML124C, strain tub3, stronger effect = lower value): 1.06
normalized growth (locus YMR058W, strain fet3, stronger effect = lower value): 1.03
normalized growth (locus YMR078C, strain ctf18, stronger effect = lower value): 1.08
normalized growth (locus YMR125W, strain sto1, stronger effect = lower value): 1.03
normalized growth (locus YMR129W, stronger effect = lower value): 1.03
normalized growth (locus YMR205C, strain PFK2, stronger effect = lower value): 1.04
normalized growth (locus YMR223W, strain ubp8, stronger effect = lower value): 1.01
normalized growth (locus YMR231W, strain pep5, stronger effect = lower value): 1
normalized growth (locus YMR307W, strain GAS1, stronger effect = lower value): 0.972
normalized growth (locus YNL067W, strain RPL9B, stronger effect = lower value): 0.969
normalized growth (locus YNL071W, strain lat1, stronger effect = lower value): 1.03
normalized growth (locus YNL209W, strain ssb2, stronger effect = lower value): 1.04
normalized growth (locus YNL233W, strain BNI4, stronger effect = lower value): 1.04
normalized growth (locus YNL248C, strain rpa49, stronger effect = lower value): 1.02
normalized growth (locus YNL250W, strain rad50, stronger effect = lower value): 1.04
normalized growth (locus YNL271C, strain bni1, stronger effect = lower value): 1.05
normalized growth (locus YNL298W, strain CLA4, stronger effect = lower value): 0.986
normalized growth (locus YNL307C, strain MCK1, stronger effect = lower value): 1.07
normalized growth (locus YNL322C, strain KRE1 (second series), stronger effect = lower value): 1.03
normalized growth (locus YNR049C, strain mso1, stronger effect = lower value): 1.03
normalized growth (locus YNR052C, strain pop2, stronger effect = lower value): 0.99
normalized growth (locus YOL012C, strain htz1): 1.57
normalized growth (locus YOL147C, strain pex11, stronger effect = lower value): 1.05
normalized growth (locus YOR001W, strain rrp6, stronger effect = lower value): 1.01
normalized growth (locus YOR061W, strain CKA2, stronger effect = lower value): 0.996
normalized growth (locus YOR069W, strain VPS5, stronger effect = lower value): 1.03
normalized growth (locus YOR070C, strain gyp1, stronger effect = lower value): 1.01
normalized growth (locus YOR080W, strain dia2, stronger effect = lower value): 1.02
normalized growth (locus YOR083W, strain WHI5, stronger effect = lower value): 1.01
normalized growth (locus YOR106W, strain vam3, stronger effect = lower value): 1
normalized growth (locus YOR136W, strain idh2, stronger effect = lower value): 1.04
normalized growth (locus YOR144C, strain elg1, stronger effect = lower value): 1.04
normalized growth (locus YOR184W, strain ser1, stronger effect = lower value): 0.926
normalized growth (locus YOR265W, strain rbl2, stronger effect = lower value): 1.03
normalized growth (locus YOR270C, strain vph1, stronger effect = lower value): 0.999
normalized growth (locus YOR290C, strain snf2, stronger effect = lower value): 1.02
normalized growth (locus YOR316C, strain cot1, stronger effect = lower value): 1.06
normalized growth (locus YPL051W, strain arl3, stronger effect = lower value): 1.01
normalized growth (locus YPL078C, strain atp4, stronger effect = lower value): 1.02
normalized growth (locus YPL106C, strain sse1, stronger effect = lower value): 1.09
normalized growth (locus YPL240C, strain hsp82, stronger effect = lower value): 1.03
normalized growth (locus YPL241C, strain CIN2, stronger effect = lower value): 1.05
normalized growth (locus YPR119W, strain clb2, stronger effect = lower value): 1.06
normalized growth (locus YPR141C, strain kar3, stronger effect = lower value): 1.08
normalized growth (locus YPR163C, strain tif3, stronger effect = lower value): 1.04
normalized growth (locus YPR167C, strain met16, stronger effect = lower value): 1.03
normalized growth (strain wtn01, stronger effect = lower value): 0.997
